The source of these data is PubChem BioAssay (NCATS).

Structures are written as SMILES. Inconclusive results are not listed. A number with no mark means an inactive call. Calls of active or inactive are those of the source. Calls follow the shape of the dose curve; as a rule, active = well fitted activation curve with a large enough effect; inconclusive = small, poorly fitted or top-dose-only effect; inactive = no such curve, though single readings can be large or run the other way.

The target of the assay is Arylsulfatase A (Homo sapiens) (UniProt P15289). The assay is described as follows: qHTS screen for enhancers of Arylsulfatase A (ASA1): LOPAC Validation Assay (AID 720538). As to activity change, positive = activation: 0% is about no effect. Particulars: ASA enzyme activity, LOPAC qHTS enhancer assay; series mostly up to 57.5 µM; activity change, positive = activation: at the top concentration. The source says: Lysosomal storage diseases (LSDs) are caused by genetic mutations in genes encoding proteins important for normal lysosomal function. In affected patients, symptoms are usually not manifested unless the mutations result in more than 90% reduction of enzymatic activity of a specific lysosomal enzyme. […] Small molecules could function as enzyme enhancement agents by binding to and stabilizing mutant misfolded proteins in the endoplasmic reticulum (ER), allowing them to evade the ER associated degradation (ERAD), and eventually reach the lysosome. Moreover, small molecules is hypothesized to be able to enhance the residual activity of deficient lysosomal enzyme by either interacting directly with the mutant enzyme or indirectly by acting in different cellular pathways; resulting to increased levels of the mutant and partially functional protein in the lysosomal compartment.
Chain of Arylsulfatase A (Homo sapiens) (P15289 whole entry, looked up): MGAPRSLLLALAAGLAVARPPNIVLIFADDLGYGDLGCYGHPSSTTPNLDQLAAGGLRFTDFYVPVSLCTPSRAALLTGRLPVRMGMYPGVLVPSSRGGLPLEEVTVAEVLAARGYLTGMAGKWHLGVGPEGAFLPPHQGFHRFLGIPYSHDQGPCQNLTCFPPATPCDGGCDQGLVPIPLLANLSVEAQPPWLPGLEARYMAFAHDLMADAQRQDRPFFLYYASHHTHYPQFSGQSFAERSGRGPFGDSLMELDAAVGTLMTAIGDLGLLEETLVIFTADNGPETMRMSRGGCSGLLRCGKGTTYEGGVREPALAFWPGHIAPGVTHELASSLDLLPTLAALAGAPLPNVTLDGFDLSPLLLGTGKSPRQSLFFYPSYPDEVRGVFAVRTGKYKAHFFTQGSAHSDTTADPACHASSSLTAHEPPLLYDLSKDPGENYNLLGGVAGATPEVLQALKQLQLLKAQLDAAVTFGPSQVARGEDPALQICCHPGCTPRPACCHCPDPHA
A cell based assay in 1536 well plate format was developed to evaluate activity of the lysosomal sulfatase ASA1 enzyme. ASA1 is deficient in metachromatic leukodystrophy (MLD), an LSD characterized by progressive neurodegeneration for which specific treatment is not available. Compounds that are active may therefore have some therapeutic application for this disease. This assay was used to validate the ASA1 qHTS using the Sigma LOPAC library. In this assay increase in signal = enhanced ASA1 activity. Activation is the desired outcome for this assay.
NIH Chemical Genomics Center [NCGC]
NIH Molecular Libraries Probe Centers Network [MLPCN]
Assay Submitter (PI): Gustavo Maegawa, Johns Hopkins University School of Medicine
[2] Gieselmann V, et al. Acta Paediatr Suppl. 2008; 97: 15-21
Four microliter (~8,000 cells/well) of SV40-transformed skin fibroblasts from an MLD patient (ASA-I179S) were seeded into a 1,536 solid white plate. Cells were left to adhere for 6 hrs, followed by addition of 23 nL of compounds. Cells were incubated with compounds for 48h at 37 degree C and 5% CO2. Four microliter of 1 mM pNCS substrate/lysis buffer (0.5mM pNCS final concentration) was added and incubated for 14h at room temperature. To stop the reaction, […] of 5 N of NaOH (1N NaOH final concentration) was then added and fluorescence was measured using the ViewLux plate reader (Ex=525 nm; Em=598 nm).
Regarding `C[N+]1(CCCCC[N+]2(C)CCCC2)CCCC1`, the outcome was inactive.
`CNCCC=C1c2ccccc2CCc2ccccc21`: the “activity change, positive = activation” value is -32.3%.
On the same count and under the same terms, the figure for `CN1C2CCC1CC(OC(=O)c1c[nH]c3ccccc13)C2` (stereo not given) is -69.5%; for `CC(CCc1ccccc1)NCC(O)c1ccc(O)c(C(N)=O)c1` (stereo not given) it is 25.1%.
The same measure, in the same setting: under `CNCCC(Oc1ccccc1C)c1ccccc1` (stereo not given) stands -31.9%.
Regarding `Nc1cc(Cl)c(NC2=NCCN2)c(Cl)c1`, the “activity change, positive = activation” value was 1.77%.
Turning to `CC1(C)CCC(NC(=O)[C@@H](N)CCC(=O)O)CC1`, the outcome was inactive.
On to `COc1cc2c(cc1O)CC[C@@H]1[C@@H]2CC[C@]2(C)[C@@H](O)CC[C@@H]12`, for which the outcome was inactive.
As to `CC(C)C[C@H]1C(=O)N2CCC[C@H]2[C@]2(O)O[C@](NC(=O)[C@@H]3C=C4c5cccc6[nH]c(Br)c(c56)C[C@H]4N(C)C3)(C(C)C)C(=O)N12`, the outcome was inactive.
On the same count and under the same terms, the entry for `COC(=O)[C@H]1[C@H]2C[C@H]3c4[nH]c5ccccc5c4CCN3C[C@H]2CC[C@@H]1O` is “inactive”; for `CCCn1c(=O)[nH]c(=O)c2[nH]cnc21` it is “inactive; inhibitor; fitted 0.151 uM”; for `CC[C@H](C)C(=O)O[C@H]1CCC=C2C=C[C@H](C)[C@H](CC[C@@H]3C[C@@H](O)CC(=O)O3)[C@H]21` it is “inactive”.
Take `N[C@@H](Cc1cnc[nH]1)C(=O)O`: the “activity change, positive = activation” value was -14.6%.
Same read-out and setting: under `Oc1ccc(O)cc1` stands -197%.
For the compound `N[C@H](CO)C(=O)O`, the result was inactive.
As for `CCCC1O[C@@H]2C[C@H]3[C@@H]4CCC5=CC(=O)C=C[C@]5(C)[C@H]4[C@@H](O)C[C@]3(C)[C@]2(C(=O)CO)O1` (stereo not given in full), the outcome was inactive.
Still for that read-out and setting: the entry for `O=C(O)c1cc2cc(Cc3cccnc3)ccc2o1` is “inactive”; for `C[C@@H]1C(=O)NC2=Nc3cccc(Cl)c3CN21` it is “inactive”; for `O=C1CCC(c2ccc(-n3ccnc3)cc2)=NN1` it is “inactive”.
`COc1cc(NS(C)(=O)=O)ccc1Nc1c2ccccc2nc2ccccc12`: the “activity change, positive = activation” value was 8.99%.
